Data from PubChem BioAssay (NCATS).
Records with an inconclusive call do not appear. Calls of active or inactive are those of the source. Calls come from the whole dose curve; as a rule, active = well fitted inhibition curve with a large enough effect; inconclusive = small, poorly fitted or top-dose-only effect; inactive = flat fitted curve, though single readings scatter.

Target: Calcium and integrin-binding protein 1 (Homo sapiens) (UniProt Q99828)
Assay: Primary qHTS for Identification of Calcium Integrin Binding Protein 1 (CIB1) Competitor (AID 1508620);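 note: GST tagged CIB1 binding a fluorescein labelled alphaIIb integrin peptide tracer; top concentration of the series differs between compounds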
Conditions: CIB1-GST / FITC-alphaIIb peptide fluorescence polarization; series mostly up to 57.7 µM; activity change, negative = inhibition: at the top concentration
Method in brief: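 Fluorescence polarization competition: CIB1-GST (1 uM final) preincubated with compound 15 min at room temperature, then FITC-labeled alphaIIb peptide (100 nM final) added for another 15 min. Polarization read at Ex 480/Em 540.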
% is set by controls: 0 for no effect and ±100 for the full control effect.

Calcium and integrin-binding protein 1 (Homo sapiens), sequence (Q99828 whole entry, looked up): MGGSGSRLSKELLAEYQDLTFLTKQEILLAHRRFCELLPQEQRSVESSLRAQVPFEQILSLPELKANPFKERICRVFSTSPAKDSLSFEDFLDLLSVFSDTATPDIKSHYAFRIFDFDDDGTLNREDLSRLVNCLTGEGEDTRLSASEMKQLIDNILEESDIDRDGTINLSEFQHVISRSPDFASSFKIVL

Row | SMILES | activity change, negative = inhibition
1 | CC1CCC(=O)CC(O)C(O)CC(=O)O1 (stereo unspecified) | -4.93% [at 114 µM] (inactive)
2 | CC1(C)CC2C3=CCC4C5(C)CCC(OC6OC(CO)C(O)C(OC7OC(CO)C(O)C(OC8OC(CO)C(O)C(OC9OC(COC%10OC(CO)C(O)C(O)C%10O)C(O)C(O)C9O)C8O)C7O)C6O)C(C)(C)C5CCC4(C)C3(C)CCC2(C(=O)O)CC1O (stereo unspecified) | 1.69% [at 12.4 µM] (inactive)
3 | C[C@@H]1CCN(C(=O)CC#N)C[C@@H]1N(C)c1ncnc2[nH]ccc12 | 1.78% [at 114 µM] (inactive)
4 | CCOC(=O)[C@H](CCc1ccccc1)CC1(C(=O)N[C@H]2CCc3ccccc3N(CC(=O)O)C2=O)CCCC1 | -2.41% [at 114 µM] (inactive)
5 | C1CCN2CC3C[C@@H](CN4CCCC[C@@H]34)[C@H]2C1 | 3.88% [at 114 µM] (inactive)
6 | C[C@@H]1C(=O)O[C@H]2[C@H]1CC[C@@]1(C)C(=O)C=C[C@](C)(O)[C@H]21 | 2.36% [at 114 µM] (inactive)
7 | CC(=O)O[C@@]1(C)C[C@@H](O)[C@]2(O)C=CO[C@@H](O[C@@H]3O[C@H](CO)[C@@H](O)[C@H](O)[C@H]3O)[C@@H]21 | 4.86% (inactive)
8 | C/C=C/C=C/C=C/C(=O)O[C@@H]1[C@@H](OC)C2=C(C(=O)N(C(C)C(=O)O)C2)[C@@]2(C)CCCC(C)(C)[C@H]12 (stereo partly specified) | 0.665% (inactive)
9 | CC(=O)OC(CSC1CCC(=O)OC(C)CCC(=O)C1)C(=O)O (stereo unspecified) | -0.294% (inactive)
10 | CCOC(=O)Nc1nc2ccccc2[nH]1 | 0.856% [at 114 µM] (inactive)
11 | CC1(C)CC[C@]2(C(=O)O)CC[C@]3(C)C(=CCC4[C@@]5(C)CCC(O[C@@H]6OC[C@H](O)[C@H](O)[C@H]6O[C@@H]6O[C@H](CO)[C@@H](O)[C@H](O)[C@H]6O)[C@@](C)(CO)C5CC[C@]43C)[C@@H]2C1 (stereo partly specified) | 2.52% [at 30.2 µM] (inactive)
